Here are results for three compounds from ChEMBL document CHEMBL1201862, “PubChem BioAssay data set” (2004).

The whole screen tested about 390,000 compounds, of which about 17,000 (4.4%) were called active. Not shown: some 8% with an inconclusive outcome. No cut-off for these calls is given here. The sample as a whole holds a higher share of actives than the screen did.

This assay addresses T1, Lysine-specific demethylase 4A (Homo sapiens) (UniProt O75164).
T1 sequence (whole entry): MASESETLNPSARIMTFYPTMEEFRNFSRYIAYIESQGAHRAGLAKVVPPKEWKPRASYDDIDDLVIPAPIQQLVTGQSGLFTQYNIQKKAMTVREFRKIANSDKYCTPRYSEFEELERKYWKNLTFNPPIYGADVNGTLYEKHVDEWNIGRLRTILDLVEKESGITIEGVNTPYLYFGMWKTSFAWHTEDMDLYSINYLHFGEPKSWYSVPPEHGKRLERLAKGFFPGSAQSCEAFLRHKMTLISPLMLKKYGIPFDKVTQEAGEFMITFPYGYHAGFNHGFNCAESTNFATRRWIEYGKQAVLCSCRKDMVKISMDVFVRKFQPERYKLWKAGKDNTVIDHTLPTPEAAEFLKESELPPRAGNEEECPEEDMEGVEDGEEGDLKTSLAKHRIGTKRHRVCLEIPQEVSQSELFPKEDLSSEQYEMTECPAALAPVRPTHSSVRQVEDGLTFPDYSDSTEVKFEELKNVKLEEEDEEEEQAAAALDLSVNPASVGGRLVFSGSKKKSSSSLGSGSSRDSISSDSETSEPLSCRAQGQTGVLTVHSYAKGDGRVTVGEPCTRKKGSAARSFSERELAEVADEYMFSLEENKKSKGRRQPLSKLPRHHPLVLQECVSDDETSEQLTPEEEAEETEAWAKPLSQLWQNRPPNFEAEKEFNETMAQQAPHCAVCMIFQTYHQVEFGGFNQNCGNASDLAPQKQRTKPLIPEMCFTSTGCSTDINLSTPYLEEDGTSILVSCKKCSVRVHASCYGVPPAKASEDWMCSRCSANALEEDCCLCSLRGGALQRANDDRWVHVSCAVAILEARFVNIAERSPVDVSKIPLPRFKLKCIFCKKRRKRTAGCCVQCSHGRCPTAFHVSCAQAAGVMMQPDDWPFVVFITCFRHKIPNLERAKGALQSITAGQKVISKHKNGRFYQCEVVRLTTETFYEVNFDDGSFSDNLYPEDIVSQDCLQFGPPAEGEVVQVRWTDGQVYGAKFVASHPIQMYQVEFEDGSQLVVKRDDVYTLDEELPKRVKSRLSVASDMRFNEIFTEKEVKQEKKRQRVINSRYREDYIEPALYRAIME
The experiment in a line: qHTS Assay for Inhibitors of JMJD2A-Tudor Domain. [Related pubchem assays (depositor defined):AID504402]. It counts as functional. On the technique in general: In qHTS, concentration-response curves come from the screen itself.
Turning to `CCCc1nnc(NC(=O)C2C(=O)c3cccc4c3N(CC4)C2=O)s1` (stereo not drawn), the Potency is 44.7 µM (active).

With `Cl.NC(CCC(=O)O)C(=O)O` (stereo not drawn), the Potency is 3.55 µM (active). Then `Cl.N[C@@H](CCC(=O)O)C(=O)O`, with 20 µM (active).
